Measured values: PubChem BioAssay (Tox21)
Several values for one entry are separate records, joined by “and”; a condition that tells them apart may be missing. Identical values can stand only once. Results filed as inconclusive are left out. Where a call stands in place of a potency, no number is given. Where a structure was tested more than once in an assay, its records may differ in their call. Activity calls are given as the source filed them. Unless noted, the call rests on the fitted dose curve; in most records, active means well fitted curve in the direction sought with a large enough effect in the repeat runs; inconclusive means weak or mixed curves; inactive means no such curve, though single readings can be large; an effect the other way counts as inactive or inconclusive.

Assays:
[1] = qHTS assay for small molecule agonists of the p53 signaling pathway (AID 651631; calls by dose curve; further: nearly all actives have a fitted effect of over 15% in size)
How it was run: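 HCT-116 cells carrying a beta-lactamase reporter under p53 response elements were dosed with compound for 16 h at 37 °C. LiveBLAzer B/G FRET substrate was then added for 2 h at room temperature, and fluorescence intensity was read to detect pathway agonism.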

[2] = qHTS assay for small molecules that induce genotoxicity in human embryonic kidney cells expressing luciferase-tagged ATAD5 (AID 651632); further: nearly all actives have a fitted effect of over 15% in size
How it was run: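 A rise in luciferase signal from ATAD5-tagged HEK293T cells marks genetic stress. Cells were exposed to compounds for 16 hr at 37C, 5% CO2, then luciferase was quantified after a 30 min room-temperature incubation with Amplite.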

[3] = qHTS assay for small molecule agonists of the p53 signaling pathway - cell viability (AID 651633; calls by dose curve; further: nearly all actives have a fitted effect of over 30% in size; further: potency means the concentration at half of the fitted maximal effect)
How it was run: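 p53RE-bla cells were treated with compound for 16 hours at 37 C. Cytotoxicity was then measured as CellTiter-Glo luminescence after 30 min at room temperature.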

[4] = qHTS assay for small molecules that induce genotoxicity in human embryonic kidney cells expressing luciferase-tagged ATAD5 - cell viability (AID 651634; calls by dose curve; further: nearly all actives have a fitted effect of over 25% in size)
How it was run: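 Cytotoxicity counter-readout: after 15.5 hr compound treatment at 37C, live-cell protease activity in ATAD5-luciferase HEK293T cells measured by CellTiter-Fluor fluorescence, 30 min development at 37C.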

[5] = qHTS assay for small molecule disruptors of the mitochondrial membrane potential - cell viability (AID 720634; calls by dose curve; further: nearly all actives have a fitted effect of over 20% in size; further: potency means the concentration at half of the fitted maximal effect)
How it was run: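 Cytotoxicity was quantified from ATP content by CellTiter-Glo luminescence in the same wells as the MMP dye read-out. HepG2 (2,000 cells/well) were plated overnight and exposed to compounds for 1 hr at 37 C.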

[6] = qHTS assay for small molecule disruptors of the mitochondrial membrane potential (AID 720635); further: potency means the concentration at half of the fitted maximal effect
How it was run: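 HepG2 cells exposed to compound 1 hr at 37C, then Mito-MPS dye 30 min. Ratio read of aggregate (540/590 nm) versus monomer (490/535 nm) fluorescence.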

[7] = qHTS assay to test for compound auto fluorescence at 590 nm (red) in HepG2 cells (AID 720674)
How it was run: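 Seeding: 2,000 HepG2 cells/well, MEM/10% FBS, overnight 37 C. Dosing: compound vs DMSO. Incubation: 1 hr, 37 C, 5% CO2. Read: fluorescence 540 ex/590 em, Rose Bengal sodium as red reference.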

[8] = qHTS assay to test for compound auto fluorescence at 535 nm (green) in HepG2 cells (AID 720675)
[9] = qHTS assay to test for compound auto fluorescence at 460 nm (blue) in HEK293 cells (AID 720678)
How it was run: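 Blue-channel (Ex/Em 405/460 nm) intensity measured in HEK293 cultures after overnight compound exposure at 37C; signal expressed relative to triamterene. Cells plated 2,000 per well in 10% dialyzed FBS medium and allowed 4-5 hr to attach.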

[10] = qHTS assay to test for compound auto fluorescence at 590 nm (red) in HEK293 cells (AID 720679)
How it was run: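 Red-channel autofluorescence (Ex/Em 540/590 nm; Rose Bengal sodium reference) was measured after overnight 37C, 5% CO2 exposure of attached HEK293 cells, 2,000 per well in medium with 10% dialyzed FBS.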

[11] = qHTS assay to test for compound auto fluorescence at 535 nm (green) in HEK293 cells (AID 720680)
[12] = qHTS assay to test for compound auto fluorescence at 460 nm (blue) in HEK293 cell free culture (AID 720681)
How it was run: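 Compounds were added to cell-free DMEM with 10% FBS and fluorescence read directly. The blue channel used 405 nm excitation and 460 nm emission, with triamterene as the reference fluorophore.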

[13] = qHTS assay to test for compound auto fluorescence at 590 nm (red) in HEK293 cell free culture (AID 720683)
How it was run: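 Cell-free wells of DMEM with 10% FBS received compound, and intrinsic fluorescence was read at excitation/emission 540/590 nm. Values expressed as equivalence to Rose Bengal sodium.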

[14] = qHTS assay to test for compound auto fluorescence at 590 nm (red) in HepG2 cell free culture (AID 720684)
How it was run: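 Rose Bengal sodium served as the reference for red signal. Test compounds were dispensed into serum-containing MEM (10% FBS) without cells, and plates were read at 540/590 nm.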

[15] = qHTS assay to test for compound auto fluorescence at 460 nm (blue) in HepG2 cell free culture (AID 720685)
How it was run: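 Cell-free plates of MEM plus 10% FBS received 23 nL compound or DMSO vehicle; blue-channel (405/460 nm) intensity scored against triamterene as reference fluorophore.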

[16] = qHTS assay to test for compound auto fluorescence at 535 nm (green) in HepG2 cell free culture (AID 720686)
[17] = qHTS assay to test for compound auto fluorescence at 460 nm (blue) in HepG2 cells (AID 720687)
How it was run: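 HepG2 cells in MEM with 10% FBS, attached overnight at 37 C, were exposed to compound or DMSO for 1 hr at 37 C, 5% CO2. Blue fluorescence was read at 405/460 nm, with triamterene as reference fluorophore.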

[18] = target: Glucocorticoid receptor (Homo sapiens) (UniProt P04150); assay: qHTS assay to identify small molecule agonists of the glucocorticoid receptor (GR) signaling pathway (AID 720691; active means well fitted activation curve with a large enough effect in the signal ratio in the repeat runs, not every such curve was filed as active; the % refers to the signal ratio)
How it was run: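 Agonist-mode qHTS in HeLa cells stably expressing a glucocorticoid-response-element beta-lactamase reporter. Fluorescence intensity read with FRET substrate (2 h, room temperature) after 18 h compound treatment at 37 C.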

[19] = target: Glucocorticoid receptor (Homo sapiens) (UniProt P04150); assay: qHTS assay to identify small molecule antagonists of the glucocorticoid receptor (GR) signaling pathway (AID 720692; active means well fitted inhibition curve with a large enough effect in the signal ratio in the repeat runs, not every such curve was filed as active; the % refers to the signal ratio)
How it was run: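 Inhibition of dexamethasone-driven (5 nM final) beta-lactamase expression was measured in GRE-reporter HeLa cells over 18 h at 37C. Fluorescence was read after 2 h with the B/G FRET substrate at room temperature.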

[20] = qHTS assay to test for compound auto fluorescence at 535 nm (green) in HEK293 cell free culture (AID 720682)
How it was run: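 Green-label autofluorescence (485 nm excitation, 535 nm emission) measured on compound added to cell-free culture medium (DMEM, 10% FBS). Output is expressed relative to fluorescein.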

Chain of Glucocorticoid receptor (Homo sapiens) (P04150 whole entry, looked up): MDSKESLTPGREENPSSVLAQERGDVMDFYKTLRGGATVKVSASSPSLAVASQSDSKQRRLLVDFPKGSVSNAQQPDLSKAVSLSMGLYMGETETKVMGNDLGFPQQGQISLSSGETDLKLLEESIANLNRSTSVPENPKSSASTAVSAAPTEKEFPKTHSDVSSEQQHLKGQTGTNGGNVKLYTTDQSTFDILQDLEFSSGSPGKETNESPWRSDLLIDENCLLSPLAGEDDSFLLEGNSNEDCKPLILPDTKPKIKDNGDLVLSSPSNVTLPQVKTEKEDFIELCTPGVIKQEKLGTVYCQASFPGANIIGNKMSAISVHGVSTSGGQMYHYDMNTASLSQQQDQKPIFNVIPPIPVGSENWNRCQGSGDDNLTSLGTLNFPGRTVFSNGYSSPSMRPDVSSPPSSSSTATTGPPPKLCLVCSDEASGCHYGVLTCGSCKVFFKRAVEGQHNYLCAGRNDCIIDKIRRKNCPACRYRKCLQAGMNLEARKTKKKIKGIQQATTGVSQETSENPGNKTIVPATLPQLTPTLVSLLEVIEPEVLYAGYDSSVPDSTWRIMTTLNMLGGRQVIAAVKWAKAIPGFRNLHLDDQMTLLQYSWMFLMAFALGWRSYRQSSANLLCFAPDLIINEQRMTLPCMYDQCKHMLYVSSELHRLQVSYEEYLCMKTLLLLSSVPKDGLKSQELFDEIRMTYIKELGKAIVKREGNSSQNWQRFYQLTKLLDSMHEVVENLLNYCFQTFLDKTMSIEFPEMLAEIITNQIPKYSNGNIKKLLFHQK

Row | SMILES | Potency [1] | Potency [2] | Potency [3] | Potency [4] | Potency [5] | Potency [6] | outcome [7] | outcome [8] | outcome [9] | outcome [10] | outcome [11] | outcome [12] | outcome [13] | outcome [14] | outcome [15] | outcome [16] | outcome [17] | outcome [18] | Potency [19] | outcome [20]
1 | CC(C)(C)C(=O)CCl | inactive | inactive | inactive | inactive | inactive | inactive | inactive | inactive | inactive | inactive | inactive | inactive | inactive | inactive | inactive | inactive | inactive | inactive | inactive | –
2 | COS(=O)(=O)OC | inactive | inactive | inactive | – | inactive | inactive | inactive | inactive | inactive | – | – | – | inactive | inactive | inactive | inactive | inactive | inactive | inactive | –
3 | Nc1ccc([As](=O)(O)O)cc1 | inactive | inactive | inactive | inactive | inactive | inactive | inactive | – | inactive | – | inactive | inactive | inactive | inactive | inactive | inactive | inactive | – | – | –
4 | Cc1ccccc1N | inactive | inactive | inactive | inactive | inactive | inactive | inactive | – | inactive | inactive | inactive | – | inactive | inactive | inactive | inactive | inactive | – | – | inactive
5 | CC(=O)C1CCOC1=O (stereo unspecified) | inactive | inactive | inactive | inactive | inactive | inactive | inactive | – | inactive | inactive | – | inactive | inactive | inactive | inactive | inactive | inactive | inactive | inactive | inactive
6 | CNC(=O)O/N=C(\SC)C(=O)N(C)C | inactive | inactive | inactive | – | inactive | inactive | inactive | – | inactive | inactive | inactive | inactive | inactive | inactive | inactive | inactive | inactive | – | – | inactive
7 | O=C(O)COc1ccccc1 | inactive | inactive | inactive | inactive | inactive | inactive | inactive | inactive | inactive | – | inactive | inactive | inactive | inactive | inactive | inactive | inactive | inactive | inactive | inactive
8 | CCOP(=S)(OCC)Oc1cc(C)nc(C(C)C)n1 | inactive | inactive | inactive and 61.1 µM (active) | – | inactive and 48.6 µM (active) | inactive and 30.6 µM (active) | inactive | inactive | inactive | inactive | – | inactive | inactive | inactive | inactive | inactive | inactive | inactive | inactive | –
9 | Clc1cnc(Oc2ccc(Oc3ncc(Cl)cc3Cl)cc2)c(Cl)c1 | inactive | inactive | inactive | inactive | inactive | 10.7 µM (active) and 48.6 µM (active) | inactive | – | inactive | inactive | – | inactive | inactive | inactive | inactive | inactive | inactive | inactive | inactive | –
10 | N#CN=C(N)N | inactive | inactive | inactive | – | inactive | inactive | inactive | inactive | inactive | – | inactive | inactive | inactive | inactive | inactive | inactive | inactive | – | – | –
11 | CNC(=O)Oc1cccc2ccccc12 | inactive | inactive | inactive | inactive | inactive | 13.3 µM (active) | inactive | inactive | inactive | inactive | inactive | inactive | inactive | inactive | inactive | inactive | inactive | – | – | inactive
12 | CCSC(=O)N1CCCCCC1 | inactive | inactive | inactive | – | inactive | inactive | inactive | inactive | inactive | – | – | – | inactive | inactive | inactive | inactive | inactive | – | – | inactive
13 | O=[N+]([O-])c1cc([As](=O)(O)O)ccc1O | inactive | inactive | inactive | inactive | inactive | inactive | inactive | inactive | inactive | – | – | inactive | inactive | inactive | inactive | inactive | inactive | inactive | inactive | –
14 | CCOC(=O)CC(SP(=O)(OC)OC)C(=O)OCC (stereo unspecified) | inactive | inactive | inactive | – | inactive | inactive | inactive | – | inactive | inactive | inactive | – | inactive | inactive | inactive | inactive | inactive | inactive | inactive | inactive
15 | OCC(O)CCl (stereo unspecified) | inactive | inactive | inactive | – | inactive | inactive | inactive | – | inactive | inactive | inactive | inactive | inactive | inactive | inactive | inactive | inactive | inactive | inactive | inactive
